ChEMBL document CHEMBL3433997, “St. Jude Leishmania screening dataset” (2016)

How the values were obtained:
Format in all cases: functional
[1] = biological target: Solute carrier family 2, facilitated glucose transporter member 1 (Homo sapiens) (UniProt P11166); assay: ST_JUDE_LEISH: Cytotoxicity at 2uM final concentration against transgenic Leishmania Mexicana promastigotes LmGLUT1 that are glucose transport deficient and complemented with the human glucose transporter GLUT1. Activity is measured by DNA content using SYBR green in vitro
[2] = biological target: Hexose transporter 1 (Plasmodium falciparum) (UniProt O97467); assay: ST_JUDE_LEISH: Cytotoxicity at 2uM final concentration against transgenic Leishmania Mexicana promastigotes LmPfHT that are glucose transport deficient and complemented with the Plasmodium falciparum hexose transporter. Activity is measured by DNA content using SYBR green in vitro
[3] = biological target: Glucose transporter (Leishmania mexicana) (UniProt O61059); assay: ST_JUDE_LEISH: Cytotoxicity at 2uM final concentration against transgenic Leishmania Mexicana promastigotes LmGT2 that are glucose transport deficient and complemented with the L. Mexicana glucose transporter 2. Activity is measured by DNA content using SYBR green in vitro

Sequence of Solute carrier family 2, facilitated glucose transporter member 1 (Homo sapiens) (P11166 whole entry): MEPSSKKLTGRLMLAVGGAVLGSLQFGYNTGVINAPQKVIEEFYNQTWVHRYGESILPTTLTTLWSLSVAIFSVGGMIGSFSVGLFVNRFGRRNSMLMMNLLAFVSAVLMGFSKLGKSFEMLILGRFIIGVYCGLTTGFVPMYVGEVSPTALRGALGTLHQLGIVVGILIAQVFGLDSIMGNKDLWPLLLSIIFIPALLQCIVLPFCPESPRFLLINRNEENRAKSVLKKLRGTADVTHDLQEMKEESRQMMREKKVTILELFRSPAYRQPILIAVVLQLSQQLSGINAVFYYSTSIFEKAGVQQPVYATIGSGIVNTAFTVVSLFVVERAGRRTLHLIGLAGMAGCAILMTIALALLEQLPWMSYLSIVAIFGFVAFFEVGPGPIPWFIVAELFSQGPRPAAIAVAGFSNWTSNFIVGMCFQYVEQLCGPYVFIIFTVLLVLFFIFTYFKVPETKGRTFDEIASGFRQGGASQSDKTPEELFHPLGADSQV

Work on `CCCCCCc1cc(OC)c(OC)cc1C(C)Nc1ccnc2cc(Cl)ccc12` (centres undefined) yielded an inhibition [1] of 8.21%, an inhibition [2] of 5.09% and an inhibition [3] of 0.14%.
Compound `CCN(CC)C(=O)c1cnc(-c2ccccc2)nc1Oc1cccc(Cl)c1` has an inhibition [1] of -0.46%, an inhibition [2] of 2.57% and an inhibition [3] of 3%.
`CCCNCc1ccc(-c2ccc(CN(CCOC)C(=O)Cc3cccnc3)cc2)nc1` was tested, and the inhibition [1] was 0.25%, the inhibition [2] was 1.34% and the inhibition [3] was 3.67%.
For `Cc1ncc(CN2CCC(C(=O)Nc3ccc(-c4nc5ccccc5o4)cc3)CC2)s1`, the inhibition [1] was -2.13%, the inhibition [2] was -3.66% and the inhibition [3] was -0.97%.
Compound `O=C(Nc1ccc(Cn2ncc(N3CCCNCC3)c(Cl)c2=O)cc1)Nc1ccc(SC(F)(F)F)cc1` has an inhibition [1] of 3.57%, an inhibition [2] of 10.1% and an inhibition [3] of -1.22%.
Compound `COc1cc(Cc2cnc(N)nc2N)cc(OCCn2ccccc2=O)c1OC` has an inhibition [1] of 2.42%, an inhibition [2] of 2.33% and an inhibition [3] of 1.46%.
Work on `COc1cccc2c(Nc3ccccc3C)nc(Nc3ccccc3C)nc12` yielded an inhibition [1] of 19.6%, an inhibition [2] of 16.8% and an inhibition [3] of 4.14%.
`CN1CCN(CCCN(Cc2cccc(-c3ccc(CNC4CCCC4)cc3)c2)C(=O)CCC2CCCC2)CC1` showed an inhibition [1] of 17.4%, an inhibition [2] of 8.03% and an inhibition [3] of 3.62%.
Compound `COc1ccc2nccc([C@@H](O)CN3CCC(NC(=O)C(c4cc5ccccc5o4)N4CCN(Cc5ccccc5)CC4)CC3)c2c1` (some centres undefined) has an inhibition [1] of 3.8%, an inhibition [2] of 1.35% and an inhibition [3] of 0.77%.
`COc1ccc2nccc([C@@H](O)CN3CCC(NCc4ccc(OC)c(NC=O)c4)CC3)c2c1` was tested, and the inhibition [1] was 3.28%, the inhibition [2] was 4.05% and the inhibition [3] was 2.18%.
Compound `CCc1nc(N)nc(N)c1-c1ccc(Cl)cc1` has an inhibition [1] of 2.26%, an inhibition [2] of 3.31% and an inhibition [3] of 3.36%.
`O=C(Nc1cc(F)cc(-c2cccnc2)c1)c1ccc2c(=O)n(Cc3ccccc3)cnc2c1` was tested, and the inhibition [1] was 0.81%, the inhibition [2] was 1.52% and the inhibition [3] was -1.46%.
`Cc1cccc2nc(-c3cccc(-c4cccc(C(=O)NCCc5cn(C)cn5)c4)c3)[nH]c12` was tested, and the inhibition [1] was -0.8%, the inhibition [2] was -0.53% and the inhibition [3] was 0.89%.
`Oc1ccc(-c2nc3c(N4CCN(Cc5ccccc5)CC4)cccc3n2C2CCNCC2)cc1` showed an inhibition [1] of 3.29%, an inhibition [2] of 7.64% and an inhibition [3] of 2.62%.
Work on `CCc1c(CCNCCCCCCNCCc2ccccc2)ccc(OC)c1OC` yielded an inhibition [1] of 4.61%, an inhibition [2] of 5.04% and an inhibition [3] of 2.63%.
`O=S(=O)(NCCN1CCCC1)c1ccc(-c2cccc(CNCc3ccsc3)c2)s1` showed an inhibition [1] of 5.4%, an inhibition [2] of 2.42% and an inhibition [3] of -1.72%.
With `O=C(Nc1ccc(Cl)cc1)Nc1ccc(-c2cccc(-c3nc4cc(F)ccc4[nH]3)c2)cc1` the inhibition [1] was 2.83%, the inhibition [2] was 4.68% and the inhibition [3] was 3.09%.
For `COc1ccc(-c2nc(NC(=O)Cc3coc4cc(OC)ccc34)sc2C)cc1`, the inhibition [1] was -1.68%, the inhibition [2] was 0.45% and the inhibition [3] was -0.72%.
`COc1ccc2[nH]cc(C3CCN(CCCCCNC(=O)c4ccc(-c5ccccc5)cc4)CC3)c2c1` gave an inhibition [1] of 4.24%, an inhibition [2] of 3.36% and an inhibition [3] of 2.9%.
`O=C(Nc1ccc(-c2nc3ccccc3[nH]2)cc1)c1ccc(N2CCOCC2)c([N+](=O)[O-])c1` showed an inhibition [1] of -0.45%, an inhibition [2] of -0.76% and an inhibition [3] of -0.91%.
With `COc1ccc(N2CCN(C(CNC(=O)C3CCCCC3)c3ccc4c(c3)OCO4)CC2)cc1` (centres undefined) the inhibition [1] was 3.65%, the inhibition [2] was 4.28% and the inhibition [3] was 4.35%.
Work on `CCCN(CCC)C(=O)c1cc(C(=O)N[C@@H](Cc2ccccc2)[C@H](O)CNC(C)(C)c2cccc(C(F)(F)F)c2)cc(N2CCCCS2(=O)=O)c1` yielded an inhibition [1] of -1.43%, an inhibition [2] of 4.18% and an inhibition [3] of -1.54%.
Compound `CCCC(=O)Nc1ccc(OCCCN(Cc2ccccc2F)c2ccc(C#N)c(C(F)(F)F)c2)cc1` has an inhibition [1] of 1.79%, an inhibition [2] of 0.66% and an inhibition [3] of 0.71%.
With `CC1CCCCN1CCCNc1nc(NCc2ccccc2)c2ccccc2n1` (centres undefined) the inhibition [1] was 23.1%, the inhibition [2] was 31.8% and the inhibition [3] was 10.2%.
`CCCNc1nc(NCc2c(C)cccc2C)nc(NC(C)(C)C)n1` gave an inhibition [1] of 6.93%, an inhibition [2] of 8.23% and an inhibition [3] of 1.74%.
For `NC(=O)c1cccc(Nc2nccc(Nc3ccc4[nH]c(-c5ccccc5)cc4c3)n2)c1`, the inhibition [1] was -0.28%, the inhibition [2] was 0.57% and the inhibition [3] was 1.6%.
`CC(=O)NC(c1cccs1)c1cc(Cl)c2cccnc2c1O` (centres undefined) showed an inhibition [1] of 7.76%, an inhibition [2] of 6.65% and an inhibition [3] of 7.85%.
`COc1ccc(-c2cc(C(=O)N[C@@H](Cc3ccccc3)C(=O)NCCN3CCCCC3)ccc2O)cc1` was tested, and the inhibition [1] was 5.18%, the inhibition [2] was 2.26% and the inhibition [3] was 4.04%.
Compound `Cc1nc(N)nc(N)c1OCCCOc1cccc(Cl)c1Cl` has an inhibition [1] of 65.6%, an inhibition [2] of 65.8% and an inhibition [3] of 56.7%.
In the case of `Cn1c(Sc2ncnc3sccc23)nc2ccccc21`, the inhibition [1] is reported as 2.32%, the inhibition [2] is reported as 2.23% and the inhibition [3] is reported as 2.32%.
Work on `COc1cc(Nc2nccc(Nc3ccc4c(C)n[nH]c4c3)n2)cc2ccccc12` yielded an inhibition [1] of 5.04%, an inhibition [2] of 2.79% and an inhibition [3] of -0.29%.
Work on `CCCCCCCCCCN1C(=O)C2C(CCCCNC(C)=O)NC3(C(=O)N(Cc4ccc(C(C)(C)C)cc4)c4ccccc43)C2C1=O` (centres undefined) yielded an inhibition [1] of 9.76%, an inhibition [2] of 9.32% and an inhibition [3] of 3.53%.
`CCNc1cc(C(=O)NC(Cc2ccccc2)C(O)CNC(C)(C)CCCC(C)C)c(F)c(N2CCCS2(=O)=O)c1` (centres undefined) showed an inhibition [1] of -2.99%, an inhibition [2] of -1.24% and an inhibition [3] of 1.59%.
